From the supplement of paper PMC10849652
About 8,800 targets were measured; listed, in parts, are those with a hit and a random draw of the rest. About 0.5% of all pairs of compound and target were hits.

How the values were obtained:
Assay in all cases: log2 fold change, soluble protein after heating vs DMSO (PISA); higher = thermal stabilisation; K562 lysate, 10 uM; active = over 0.2 and 3.5 SD of the protein, either way, in both replicates (recomputed)
[1] = compound: NCC(=O)Nc1ccc(-n2nc(C(F)(F)F)cc2-c2ccc3c(ccc4ccccc43)c2)cc1
Procedure, shortened: (§1)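 Following dounce homogenisation of K562 pellets in PBS pH 7.4 with 1 mM MgCl2, crude extract at 1 mg/mL protein was incubated for 30 min with 10 μM compound. Aliquots were then heated for 3 min over 48°C-58°C and pooled, NP-40 was added to 0.5% at 4°C, and soluble protein was recovered as the supernatant at 21,000xg for 90 min. Channel-sum-equalised TMTpro 16plex LC-MS/MS quantified this protein. Each value, from duplicates, is a log-two fold change in thermal stability relative to solvent controls.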

vorinostat = compound: O=C(CCCCCCC(=O)Nc1ccccc1)NO [vorinostat]
Procedure, shortened: as §1

silmitasertib = compound: O=C(O)c1ccc2c(c1)nc(Nc1cccc(Cl)c1)c1ccncc12 [silmitasertib]
Procedure, shortened: as §1

[2] = compound: O=C1NC(=O)C(c2cnc3ccccn23)=C1c1cn2c3c(cc(F)cc13)CN(C(=O)N1CCCCC1)CC2
Procedure, shortened: as §1

entospletinib = compound: c1cn2cc(-c3ccc4cn[nH]c4c3)nc(Nc3ccc(N4CCOCC4)cc3)c2n1 [entospletinib]
Procedure, shortened: as §1

Measured: log2 fold change

DCTN1 isoform 4 (UniProt Q14203)
inactive: [1] 0.144 | vorinostat -0.143 | silmitasertib -0.027 | [2] 0.011 | entospletinib -0.085

DDB2 (UniProt Q92466)
inactive: [1] 0.054 | vorinostat 0.048 | silmitasertib -0.022 | [2] -0.002 | entospletinib 0.019

COPZ1 isoform 4 (UniProt P61923)
inactive: [1] -0.068 | vorinostat 0.188 | silmitasertib -0.032 | [2] 0.163 | entospletinib -0.025

CTNNBL1 (UniProt Q8WYA6)
inactive: [1] -0.026 | vorinostat -0.046 | silmitasertib -0.044 | [2] -0.025 | entospletinib -0.011

CSNK2A2 (UniProt P19784)
inactive: [1] 0.383 | vorinostat -0.105 | [2] -0.008 | entospletinib 0.466
active: silmitasertib 0.879

CKM (UniProt P06732)
UniProt P06732, sequence (P06732 whole entry, looked up): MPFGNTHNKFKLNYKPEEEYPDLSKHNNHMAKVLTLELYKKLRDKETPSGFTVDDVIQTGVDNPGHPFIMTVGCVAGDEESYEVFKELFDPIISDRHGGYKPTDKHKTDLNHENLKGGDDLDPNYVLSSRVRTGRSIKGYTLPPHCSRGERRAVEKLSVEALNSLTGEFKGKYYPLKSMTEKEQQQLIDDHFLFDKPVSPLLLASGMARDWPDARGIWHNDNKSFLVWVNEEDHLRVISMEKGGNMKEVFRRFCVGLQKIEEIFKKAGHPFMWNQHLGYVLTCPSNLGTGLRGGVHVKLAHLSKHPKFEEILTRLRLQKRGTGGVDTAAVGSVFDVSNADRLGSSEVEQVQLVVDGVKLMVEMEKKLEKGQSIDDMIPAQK
inactive: [1] 0.003 | vorinostat -0.053 | silmitasertib -0.025 | [2] -0.014 | entospletinib -0.026

DENND6A (UniProt Q8IWF6)
UniProt Q8IWF6, sequence (Q8IWF6 whole entry, looked up): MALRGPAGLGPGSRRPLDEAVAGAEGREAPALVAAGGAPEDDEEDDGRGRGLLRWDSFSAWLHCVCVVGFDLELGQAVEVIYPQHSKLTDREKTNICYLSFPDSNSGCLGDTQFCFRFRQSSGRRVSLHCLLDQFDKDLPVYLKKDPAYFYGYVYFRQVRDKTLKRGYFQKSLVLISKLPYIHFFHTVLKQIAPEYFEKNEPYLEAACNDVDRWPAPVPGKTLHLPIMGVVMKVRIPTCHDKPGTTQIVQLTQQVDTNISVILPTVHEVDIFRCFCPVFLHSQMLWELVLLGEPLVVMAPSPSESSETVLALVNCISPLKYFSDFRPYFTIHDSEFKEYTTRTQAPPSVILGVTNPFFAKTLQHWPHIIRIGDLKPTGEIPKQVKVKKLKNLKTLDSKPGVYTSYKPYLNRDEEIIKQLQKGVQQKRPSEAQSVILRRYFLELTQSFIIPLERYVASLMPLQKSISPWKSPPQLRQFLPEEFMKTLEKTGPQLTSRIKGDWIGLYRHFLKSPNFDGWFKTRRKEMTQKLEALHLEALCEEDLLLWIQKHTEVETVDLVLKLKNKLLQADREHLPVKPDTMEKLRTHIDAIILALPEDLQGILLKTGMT
inactive: [1] -0.049 | silmitasertib 0.1 | [2] -0.07 | entospletinib -0.051
active: vorinostat -0.38

CXorf38 (UniProt Q8TB03)
inactive: [1] 0.092 | silmitasertib -0.013 | [2] 0.042 | entospletinib -0.073
active: vorinostat -0.227

CSNK1G3 (UniProt Q9Y6M4)
inactive: [1] -0.004 | vorinostat -0.011 | silmitasertib 0.055 | [2] -0.029 | entospletinib 0.039

CHMP4A isoform 2 (UniProt Q9BY43)
UniProt Q9BY43, sequence (Q9BY43 whole entry, looked up): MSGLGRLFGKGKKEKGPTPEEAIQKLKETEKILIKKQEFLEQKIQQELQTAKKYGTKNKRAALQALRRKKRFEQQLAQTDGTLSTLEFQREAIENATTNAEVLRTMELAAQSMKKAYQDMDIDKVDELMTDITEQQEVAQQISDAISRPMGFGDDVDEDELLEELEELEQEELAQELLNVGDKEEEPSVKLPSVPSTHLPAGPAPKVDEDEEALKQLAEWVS
inactive: [1] 0.011 | vorinostat 0.1 | silmitasertib -0.027 | [2] -0.051 | entospletinib 0.019

CNST (UniProt Q6PJW8)
inactive: [1] 0.051 | vorinostat 0.056 | silmitasertib -0.028 | [2] -0.067 | entospletinib -0.024

COG2 (UniProt Q14746)
active: vorinostat -0.315
inactive: [1] -0.031 | silmitasertib 0.055 | [2] 0.061 | entospletinib 0.058

CNOT4 isoform 9 (UniProt O95628)
UniProt O95628, sequence (O95628 whole entry, looked up): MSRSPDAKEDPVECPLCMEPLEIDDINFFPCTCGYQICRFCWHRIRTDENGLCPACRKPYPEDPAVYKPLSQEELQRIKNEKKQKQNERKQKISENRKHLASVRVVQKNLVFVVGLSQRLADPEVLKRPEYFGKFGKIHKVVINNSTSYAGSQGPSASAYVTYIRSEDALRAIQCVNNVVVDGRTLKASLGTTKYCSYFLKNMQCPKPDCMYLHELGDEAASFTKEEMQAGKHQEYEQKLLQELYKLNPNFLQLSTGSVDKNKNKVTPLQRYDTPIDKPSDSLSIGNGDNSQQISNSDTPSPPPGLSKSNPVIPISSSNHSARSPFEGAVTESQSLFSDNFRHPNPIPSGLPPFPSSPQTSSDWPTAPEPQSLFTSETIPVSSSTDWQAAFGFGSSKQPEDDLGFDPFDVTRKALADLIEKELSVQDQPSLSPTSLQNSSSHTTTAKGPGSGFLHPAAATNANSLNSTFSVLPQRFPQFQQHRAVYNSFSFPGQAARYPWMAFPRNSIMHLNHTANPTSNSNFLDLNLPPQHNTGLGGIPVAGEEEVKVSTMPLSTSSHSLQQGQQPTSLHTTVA
inactive: [1] 0.036 | vorinostat 0.098 | silmitasertib 0.044 | [2] -0.031 | entospletinib 0.009

CTPS2 (UniProt Q9NRF8)
UniProt Q9NRF8, sequence (Q9NRF8 whole entry, looked up): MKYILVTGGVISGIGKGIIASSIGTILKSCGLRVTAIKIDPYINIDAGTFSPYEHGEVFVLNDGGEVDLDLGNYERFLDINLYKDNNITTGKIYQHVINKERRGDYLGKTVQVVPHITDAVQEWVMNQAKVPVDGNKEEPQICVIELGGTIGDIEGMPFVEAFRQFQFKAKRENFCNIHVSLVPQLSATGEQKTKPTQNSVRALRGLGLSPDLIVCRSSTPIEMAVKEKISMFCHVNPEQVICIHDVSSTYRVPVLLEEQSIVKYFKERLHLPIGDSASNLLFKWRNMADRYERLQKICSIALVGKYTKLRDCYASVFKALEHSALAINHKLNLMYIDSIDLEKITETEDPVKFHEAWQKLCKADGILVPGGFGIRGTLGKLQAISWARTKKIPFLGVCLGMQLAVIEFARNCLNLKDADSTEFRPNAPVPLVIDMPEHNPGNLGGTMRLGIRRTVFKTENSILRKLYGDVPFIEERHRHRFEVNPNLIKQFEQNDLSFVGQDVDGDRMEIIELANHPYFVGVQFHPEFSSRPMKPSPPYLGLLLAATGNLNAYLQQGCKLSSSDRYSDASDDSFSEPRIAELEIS
inactive: [1] 0.006 | silmitasertib 0.007 | [2] -0.034 | entospletinib 0.019
active: vorinostat 0.327

DOCK7 (UniProt Q96N67)
inactive: [1] 0.032 | silmitasertib 0.053 | [2] -0.019 | entospletinib -0.039
active: vorinostat -0.348

DENND4A isoform 2 (UniProt Q7Z401)
inactive: [1] 0.046 | silmitasertib 0.043 | [2] -0.02 | entospletinib -0.013
active: vorinostat -0.379

DNAAF5 (UniProt Q86Y56)
inactive: [1] 0.029 | silmitasertib 0.129 | [2] 0.02 | entospletinib -0.012
active: vorinostat -0.313

DCP1A (UniProt Q9NPI6)
active: vorinostat -0.234
inactive: [1] -0.03 | silmitasertib 0.022 | [2] 0.011 | entospletinib 0.027

CYCS (UniProt P99999)
inactive: [1] 0.017 | vorinostat 0.114 | silmitasertib -0.004 | [2] 0.033 | entospletinib 0.011

DOCK8 (UniProt Q8NF50)
active: vorinostat -0.489
inactive: [1] -0.015 | silmitasertib 0.06 | [2] 0.022 | entospletinib -0.052

CHORDC1 (UniProt Q9UHD1)
inactive: [1] 0.001 | vorinostat -0.014 | silmitasertib -0.019 | [2] -0.009 | entospletinib 0

CSNK1A1 (UniProt P48729)
inactive: [1] 0.001 | silmitasertib 0.088 | [2] -0.044 | entospletinib 0.017
active: vorinostat -0.276

DHRS3 (UniProt O75911)
UniProt O75911, sequence (O75911 whole entry, looked up): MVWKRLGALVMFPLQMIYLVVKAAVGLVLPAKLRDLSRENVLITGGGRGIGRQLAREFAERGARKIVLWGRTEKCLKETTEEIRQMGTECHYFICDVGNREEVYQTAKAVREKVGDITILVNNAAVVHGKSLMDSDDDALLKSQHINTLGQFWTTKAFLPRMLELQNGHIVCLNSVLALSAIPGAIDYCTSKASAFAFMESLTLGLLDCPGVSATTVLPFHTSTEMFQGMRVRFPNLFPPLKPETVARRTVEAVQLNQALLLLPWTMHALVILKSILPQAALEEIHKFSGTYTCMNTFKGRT
inactive: [1] 0.032 | vorinostat -0.055 | silmitasertib -0.062 | [2] 0.025 | entospletinib 0.096

CYP24A1 (UniProt Q07973)
inactive: [1] 0.187 | vorinostat 0.119 | silmitasertib 0.019 | [2] 0.081 | entospletinib 0.002

CORO7 isoform 3 (UniProt P57737)
inactive: [1] -0.045 | vorinostat -0.176 | silmitasertib 0.042 | [2] 0.004 | entospletinib 0.005

COG6 (UniProt Q9Y2V7)
inactive: [1] 0.021 | silmitasertib 0.072 | [2] 0.09 | entospletinib 0.026
active: vorinostat -0.254

CSNK2B (UniProt P67870)
UniProt P67870, sequence (P67870 whole entry, looked up): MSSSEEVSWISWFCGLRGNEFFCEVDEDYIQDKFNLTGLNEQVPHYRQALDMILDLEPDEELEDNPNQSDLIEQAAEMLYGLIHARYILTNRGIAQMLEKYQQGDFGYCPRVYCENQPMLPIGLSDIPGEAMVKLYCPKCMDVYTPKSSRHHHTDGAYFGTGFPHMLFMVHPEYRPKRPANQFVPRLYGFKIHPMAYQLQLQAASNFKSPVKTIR
inactive: [1] 0.2 | vorinostat -0.016 | [2] 0.023 | entospletinib 0.241
active: silmitasertib 0.595

DNAH10 (UniProt Q8IVF4)
inactive: [1] 0.103 | vorinostat 0.065 | silmitasertib 0 | [2] 0.069 | entospletinib 0.065

DCUN1D4 isoform 3 (UniProt Q92564)
inactive: [1] 0.066 | vorinostat 0.128 | silmitasertib -0.031 | [2] -0.121 | entospletinib -0.096

DDX20 (UniProt Q9UHI6)
active: vorinostat -0.348
inactive: [1] 0.007 | silmitasertib 0.069 | [2] 0.022 | entospletinib -0.008

DIAPH3 (UniProt Q9NSV4)
active: vorinostat -0.584
inactive: [1] -0.047 | silmitasertib 0.067 | [2] -0.006 | entospletinib -0.017

CLPB isoform 2 (UniProt Q9H078)
active: vorinostat -0.446
inactive: [1] 0.075 | silmitasertib 0.062 | [2] -0.028 | entospletinib 0.016

CMSS1 (UniProt Q9BQ75)
active: vorinostat -0.272
inactive: [1] 0.025 | silmitasertib 0.038 | [2] -0.024 | entospletinib -0.013

CNNM2 (UniProt Q9H8M5)
inactive: [1] 0.001 | vorinostat 0.068 | silmitasertib 0.065 | [2] 0.051 | entospletinib -0.073

CLP1 (UniProt Q92989)
active: vorinostat -0.307
inactive: [1] 0.011 | silmitasertib 0.029 | [2] -0.027 | entospletinib 0.008

DLGAP5 (UniProt Q15398)
UniProt Q15398, sequence (Q15398 whole entry, looked up): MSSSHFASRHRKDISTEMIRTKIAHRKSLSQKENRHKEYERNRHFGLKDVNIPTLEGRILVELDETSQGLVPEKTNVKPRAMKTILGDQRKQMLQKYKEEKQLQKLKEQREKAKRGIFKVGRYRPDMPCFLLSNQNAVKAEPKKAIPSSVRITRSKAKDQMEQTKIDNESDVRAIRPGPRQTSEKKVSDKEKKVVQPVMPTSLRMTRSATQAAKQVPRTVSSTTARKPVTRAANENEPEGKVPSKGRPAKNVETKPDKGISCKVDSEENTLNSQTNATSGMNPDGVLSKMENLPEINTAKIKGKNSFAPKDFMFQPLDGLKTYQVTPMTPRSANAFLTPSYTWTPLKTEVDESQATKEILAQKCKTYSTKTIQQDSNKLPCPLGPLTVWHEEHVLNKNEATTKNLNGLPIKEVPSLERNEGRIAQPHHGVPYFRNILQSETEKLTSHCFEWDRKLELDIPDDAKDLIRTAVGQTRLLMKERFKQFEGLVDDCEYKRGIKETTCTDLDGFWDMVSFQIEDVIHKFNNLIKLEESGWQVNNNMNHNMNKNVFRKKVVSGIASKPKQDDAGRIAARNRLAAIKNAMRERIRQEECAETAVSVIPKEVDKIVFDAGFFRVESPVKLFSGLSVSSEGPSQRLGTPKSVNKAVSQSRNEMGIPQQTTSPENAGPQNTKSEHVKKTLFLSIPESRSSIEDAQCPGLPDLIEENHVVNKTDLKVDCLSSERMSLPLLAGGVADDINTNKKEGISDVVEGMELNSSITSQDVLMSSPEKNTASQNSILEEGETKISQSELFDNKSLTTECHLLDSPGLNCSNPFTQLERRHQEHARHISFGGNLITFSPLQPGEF
inactive: [1] -0.008 | silmitasertib -0.002 | [2] -0.006 | entospletinib -0.004
active: vorinostat -0.252

DIAPH1 (UniProt O60610)
inactive: [1] 0.013 | vorinostat -0.014 | silmitasertib 0.009 | [2] -0.02 | entospletinib -0.003

DDX54 isoform 2 (UniProt Q8TDD1)
inactive: [1] 0.131 | vorinostat 0.066 | silmitasertib -0.006 | [2] -0.008 | entospletinib -0.009

DMAC2L (UniProt Q99766)
inactive: [1] -0.023 | vorinostat -0.174 | silmitasertib 0.037 | [2] -0.038 | entospletinib 0.022

DHRS1 (UniProt Q96LJ7)
active: vorinostat -0.561
inactive: [1] -0.154 | silmitasertib -0.021 | [2] -0.055 | entospletinib -0.138

COQ8A (UniProt Q8NI60)
inactive: [1] -0.043 | vorinostat -0.042 | silmitasertib -0.161 | [2] 0.016 | entospletinib 0.053

CLASP1 (UniProt Q7Z460)
active: vorinostat -0.317
inactive: [1] 0.018 | silmitasertib -0.015 | [2] -0.022 | entospletinib 0.029

CWC22 (UniProt Q9HCG8)
inactive: [1] -0.012 | vorinostat -0.156 | silmitasertib 0.032 | [2] -0.016 | entospletinib 0.015

CKAP2 (UniProt Q8WWK9)
inactive: vorinostat 0.011 | silmitasertib -0.013 | [2] -0.044 | entospletinib 0.033
active: [1] 0.434

DICER1 (UniProt Q9UPY3)
active: vorinostat -0.58
inactive: [1] 0.022 | silmitasertib 0.042 | [2] 0.001 | entospletinib -0.004

DNAJC3 (UniProt Q13217)
inactive: [1] -0.029 | vorinostat 0.064 | silmitasertib 0.017 | [2] 0.033 | entospletinib 0

CSPP1 (UniProt Q1MSJ5)
UniProt Q1MSJ5, sequence (Q1MSJ5 whole entry, looked up): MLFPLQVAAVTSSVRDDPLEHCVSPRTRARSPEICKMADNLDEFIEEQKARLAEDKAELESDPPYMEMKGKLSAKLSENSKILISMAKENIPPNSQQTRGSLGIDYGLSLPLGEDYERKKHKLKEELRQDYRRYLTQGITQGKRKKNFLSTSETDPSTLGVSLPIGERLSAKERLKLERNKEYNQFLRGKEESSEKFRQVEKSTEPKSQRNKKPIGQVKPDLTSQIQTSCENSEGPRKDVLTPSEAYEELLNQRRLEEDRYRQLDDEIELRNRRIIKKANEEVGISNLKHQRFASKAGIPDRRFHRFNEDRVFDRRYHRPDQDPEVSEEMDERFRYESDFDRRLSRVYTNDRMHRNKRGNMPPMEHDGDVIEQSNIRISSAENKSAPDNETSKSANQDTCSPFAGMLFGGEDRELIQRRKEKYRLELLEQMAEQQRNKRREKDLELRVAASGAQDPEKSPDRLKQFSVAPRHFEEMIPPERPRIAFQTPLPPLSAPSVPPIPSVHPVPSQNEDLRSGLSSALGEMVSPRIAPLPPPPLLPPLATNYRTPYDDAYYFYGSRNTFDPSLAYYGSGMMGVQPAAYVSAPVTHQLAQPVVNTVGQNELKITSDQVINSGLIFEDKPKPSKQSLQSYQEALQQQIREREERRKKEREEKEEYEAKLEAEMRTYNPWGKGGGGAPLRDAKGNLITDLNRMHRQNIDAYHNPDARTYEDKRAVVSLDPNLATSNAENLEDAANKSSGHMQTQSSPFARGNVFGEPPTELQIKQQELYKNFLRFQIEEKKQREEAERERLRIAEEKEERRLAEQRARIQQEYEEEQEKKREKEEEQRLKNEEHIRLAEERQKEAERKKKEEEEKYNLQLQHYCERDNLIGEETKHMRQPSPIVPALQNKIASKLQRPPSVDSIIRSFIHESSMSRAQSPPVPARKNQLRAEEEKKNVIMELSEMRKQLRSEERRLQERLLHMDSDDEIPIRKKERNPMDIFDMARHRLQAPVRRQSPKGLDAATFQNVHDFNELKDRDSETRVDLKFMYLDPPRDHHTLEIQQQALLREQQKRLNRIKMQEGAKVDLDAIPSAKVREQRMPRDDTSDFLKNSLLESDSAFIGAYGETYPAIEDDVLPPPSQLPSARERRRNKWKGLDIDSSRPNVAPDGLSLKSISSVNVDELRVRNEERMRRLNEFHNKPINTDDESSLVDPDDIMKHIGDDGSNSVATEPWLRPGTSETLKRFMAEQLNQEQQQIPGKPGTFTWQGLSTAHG
inactive: [1] 0.122 | vorinostat 0.085 | silmitasertib -0.027 | [2] 0.043 | entospletinib 0.003

DERA (UniProt Q9Y315)
inactive: [1] -0.015 | vorinostat 0.063 | silmitasertib -0.003 | [2] 0.018 | entospletinib 0

CLIC2 (UniProt O15247)
active: vorinostat -0.369
inactive: [1] 0.022 | silmitasertib -0.018 | [2] 0.029 | entospletinib 0.005

DDX39A (UniProt O00148)
inactive: [1] 0.017 | silmitasertib 0.017 | [2] 0.036 | entospletinib -0.033
active: vorinostat -0.383

CLIP1 isoform 1 (UniProt P30622)
inactive: [1] -0.008 | vorinostat 0.092 | silmitasertib -0.01 | [2] -0.01 | entospletinib -0.009

CNTN4 (UniProt Q8IWV2)
inactive: [1] 0.173 | vorinostat -0.026 | silmitasertib -0.09 | [2] 0.274 | entospletinib 0.06

COX20 isoform 2 (UniProt Q5RI15)
inactive: [1] -0.016 | vorinostat -0.079 | silmitasertib 0.011 | [2] -0.037 | entospletinib 0.026
